For some assays here: Measured potencies and affinities stand elsewhere.
Tests used:
[1] = target: T1, Methionyl-tRNA synthetase, putative (Leishmania donovani (strain BPK282A1)) (UniProt E9BF75); assay: Leishmania donovani Methionine tRNA synthetase (LdMetRS):v7. Dose response assay; type: functional; design: conc 80 nM, time 150 minutes
T1 sequence (whole entry): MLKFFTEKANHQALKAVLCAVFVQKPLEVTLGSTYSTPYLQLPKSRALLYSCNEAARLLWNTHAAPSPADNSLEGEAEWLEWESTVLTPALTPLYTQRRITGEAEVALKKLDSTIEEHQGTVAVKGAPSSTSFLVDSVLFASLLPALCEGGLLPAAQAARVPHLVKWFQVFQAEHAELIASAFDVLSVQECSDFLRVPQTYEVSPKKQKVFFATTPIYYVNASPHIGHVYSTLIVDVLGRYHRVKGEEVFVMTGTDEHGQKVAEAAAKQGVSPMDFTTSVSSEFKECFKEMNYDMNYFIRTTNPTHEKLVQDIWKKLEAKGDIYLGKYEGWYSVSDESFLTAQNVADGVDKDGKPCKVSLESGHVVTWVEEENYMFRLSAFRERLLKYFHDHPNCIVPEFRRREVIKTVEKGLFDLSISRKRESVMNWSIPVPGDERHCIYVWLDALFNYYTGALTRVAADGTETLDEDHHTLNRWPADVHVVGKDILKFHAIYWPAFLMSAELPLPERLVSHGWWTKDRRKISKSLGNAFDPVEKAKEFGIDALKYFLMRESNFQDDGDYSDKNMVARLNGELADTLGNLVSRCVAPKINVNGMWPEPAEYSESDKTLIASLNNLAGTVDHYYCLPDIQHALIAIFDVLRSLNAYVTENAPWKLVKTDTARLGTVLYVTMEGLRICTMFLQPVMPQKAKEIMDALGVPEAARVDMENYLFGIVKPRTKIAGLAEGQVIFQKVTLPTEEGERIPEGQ

[2] = target: Protein translocase subunit SecA (Escherichia coli (strain K12)) (UniProt P10408); assay: Assay to Identify E. coli SecA ATPase Inhibitors; type: functional; design: scale not given: direction of the effect not stated beside the values; settings: 30 µM
[3] = target: T2, Ubiquitin-activating enzyme e1, putative (Leishmania donovani (strain BPK282A1)) (UniProt E9BSI1); assay: Leishmania donovani Ubiquitin Activating Enzyme (LdE1); type: functional; design: scale not given: direction of the effect not stated beside the values; settings: 30 µM
T2 sequence (whole entry): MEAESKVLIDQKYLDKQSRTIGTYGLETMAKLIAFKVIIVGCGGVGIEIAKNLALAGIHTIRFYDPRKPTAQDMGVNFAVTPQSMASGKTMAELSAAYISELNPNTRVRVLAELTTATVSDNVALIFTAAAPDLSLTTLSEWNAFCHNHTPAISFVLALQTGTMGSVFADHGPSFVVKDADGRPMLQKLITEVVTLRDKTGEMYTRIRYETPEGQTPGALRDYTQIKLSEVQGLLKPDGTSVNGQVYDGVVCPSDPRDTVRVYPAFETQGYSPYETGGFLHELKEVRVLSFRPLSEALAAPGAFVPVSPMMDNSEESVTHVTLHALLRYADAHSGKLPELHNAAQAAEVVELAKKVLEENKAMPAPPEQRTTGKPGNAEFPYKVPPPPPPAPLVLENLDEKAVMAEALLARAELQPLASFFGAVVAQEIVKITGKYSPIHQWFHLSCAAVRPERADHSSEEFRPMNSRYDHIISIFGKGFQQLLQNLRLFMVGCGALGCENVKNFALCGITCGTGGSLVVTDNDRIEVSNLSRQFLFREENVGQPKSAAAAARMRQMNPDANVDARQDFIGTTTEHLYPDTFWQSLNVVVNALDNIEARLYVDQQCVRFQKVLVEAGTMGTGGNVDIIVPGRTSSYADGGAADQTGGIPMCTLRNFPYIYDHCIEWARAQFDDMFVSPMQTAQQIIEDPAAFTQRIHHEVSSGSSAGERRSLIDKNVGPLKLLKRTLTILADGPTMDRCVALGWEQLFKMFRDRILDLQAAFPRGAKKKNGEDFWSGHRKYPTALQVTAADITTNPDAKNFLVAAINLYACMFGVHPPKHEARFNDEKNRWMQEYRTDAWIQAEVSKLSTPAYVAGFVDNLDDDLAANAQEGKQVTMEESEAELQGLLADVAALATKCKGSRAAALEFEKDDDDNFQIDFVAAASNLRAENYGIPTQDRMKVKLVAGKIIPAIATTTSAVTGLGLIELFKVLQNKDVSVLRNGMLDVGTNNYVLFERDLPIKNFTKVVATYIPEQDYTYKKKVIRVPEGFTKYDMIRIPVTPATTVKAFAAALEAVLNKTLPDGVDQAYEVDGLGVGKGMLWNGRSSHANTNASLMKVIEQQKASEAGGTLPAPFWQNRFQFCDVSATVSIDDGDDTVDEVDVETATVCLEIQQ

[4] = target: AMP-activated protein kinase, AMPK (Homo sapiens) (UniProt P54646+O43741+P54619+Q9UGJ0+Q9Y478+Q13131+Q9UGI9); assay: AMP-dependent Kinase enzyme assay. An in vitro enzyme assay that detects ADP turnover that is directly proportional to AMPK activity. This uses naive AMPK that is activated during the assay with MK-8722; type: functional; design: scale not given: direction of the effect not stated beside the values; settings: 30 µM
[5] = target: Sialic acid-binding Ig-like lectin 9 (Homo sapiens) (UniProt Q9Y336); assay: Hs-Siglec9 ALPHAscreen SOP 20170721; design: scale not given: direction of the effect not stated beside the values; settings: 10 µM
[6] = system: Trypanosoma cruzi; assay: Trypanosoma cruzi phosphomannomutase and mannose-1-phosphate guanylyltransferase assay; type: functional; design: scale not given: direction of the effect not stated beside the values; settings: 10 µM
[7] = target: T3, Arginase-2, mitochondrial (Homo sapiens) (UniProt P78540); assay: in vitro enzyme assay to detect the production of urea directly proportional to the activity of Arginase II; type: functional; design: scale not given: in the data most compounds retested in dose-response had high values; settings: 33.3 µM
T3 sequence (whole entry): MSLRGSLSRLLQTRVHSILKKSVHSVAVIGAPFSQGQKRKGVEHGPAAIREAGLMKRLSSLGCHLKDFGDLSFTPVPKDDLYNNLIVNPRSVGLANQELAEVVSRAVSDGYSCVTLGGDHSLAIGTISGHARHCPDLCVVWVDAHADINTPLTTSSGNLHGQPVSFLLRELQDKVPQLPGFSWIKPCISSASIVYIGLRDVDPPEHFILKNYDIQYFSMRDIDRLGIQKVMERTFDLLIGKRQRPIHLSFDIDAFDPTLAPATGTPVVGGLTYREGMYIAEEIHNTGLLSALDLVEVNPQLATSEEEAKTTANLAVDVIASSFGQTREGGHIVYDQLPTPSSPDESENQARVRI

[8] = target: T4, Proteasome subunit beta (Trypanosoma cruzi) (UniProt O96673); assay: Trypanosoma cruzi proteasome chymotrypsin-like activity (TcProtChymo) assay.; type: functional; design: scale not given: in the data most compounds retested in dose-response had high values; settings: 9.37 µM
T4 sequence (whole entry): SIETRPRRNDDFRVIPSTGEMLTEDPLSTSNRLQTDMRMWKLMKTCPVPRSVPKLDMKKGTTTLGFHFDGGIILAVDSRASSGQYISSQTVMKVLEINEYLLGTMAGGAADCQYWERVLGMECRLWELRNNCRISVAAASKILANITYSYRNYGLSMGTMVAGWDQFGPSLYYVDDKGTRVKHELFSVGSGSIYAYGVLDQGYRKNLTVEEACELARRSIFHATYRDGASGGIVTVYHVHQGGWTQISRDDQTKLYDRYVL

[9] = organism: Homo sapiens; assay: To identify inhibition of the IFN signalling (Jak-Stat) pathway via expression of an eGFP reporter gene under the control of an IFN-stimulated response element (ISRE) containing MxA promoter.; type: functional; design: scale not given: direction of the effect not stated beside the values; settings: 30 µM
[10] = target: T5, Tyrosyl-tRNA synthetase, putative (Trypanosoma cruzi (strain CL Brener)) (UniProt Q4DSP6); assay: Trypanosoma cruzi tyrosyl tRNA synthetase (TcYRS) _High Tyrosine SOP; type: functional; design: scale not given: in the data most compounds retested in dose-response had high values; settings: 30 µM
T5 sequence (whole entry): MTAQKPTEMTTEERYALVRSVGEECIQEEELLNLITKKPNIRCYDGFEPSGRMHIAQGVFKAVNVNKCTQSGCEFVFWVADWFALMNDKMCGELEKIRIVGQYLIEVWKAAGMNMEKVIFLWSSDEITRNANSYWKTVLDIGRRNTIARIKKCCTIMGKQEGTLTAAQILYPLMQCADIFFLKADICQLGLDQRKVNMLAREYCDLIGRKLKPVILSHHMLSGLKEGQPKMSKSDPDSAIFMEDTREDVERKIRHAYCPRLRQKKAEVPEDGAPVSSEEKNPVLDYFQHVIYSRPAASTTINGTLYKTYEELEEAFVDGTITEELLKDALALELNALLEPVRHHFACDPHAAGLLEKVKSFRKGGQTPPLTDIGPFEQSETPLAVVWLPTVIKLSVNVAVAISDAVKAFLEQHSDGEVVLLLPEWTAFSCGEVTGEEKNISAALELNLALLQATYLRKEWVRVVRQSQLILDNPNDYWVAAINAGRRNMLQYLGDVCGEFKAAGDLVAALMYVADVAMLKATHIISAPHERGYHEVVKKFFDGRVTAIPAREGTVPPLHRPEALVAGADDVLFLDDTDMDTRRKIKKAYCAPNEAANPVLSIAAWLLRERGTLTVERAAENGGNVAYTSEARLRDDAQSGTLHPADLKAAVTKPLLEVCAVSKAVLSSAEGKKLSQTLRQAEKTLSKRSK

[11] = target: T5, Tyrosyl-tRNA synthetase, putative (Trypanosoma cruzi (strain CL Brener)); assay: Trypanosoma cruzi tyrosyl tRNA synthetase (TcYRS) SOP; type: functional; design: scale not given: direction of the effect not stated beside the values; settings: 30 µM
[12] = target: Chromo domain-containing protein 1 (Saccharomyces cerevisiae (strain ATCC 204508 / S288c) (Baker's yeast)) (UniProt P32657); assay: ScCHD-1 Enzyme Inhibition Assay; type: functional; design: scale not given: in the data most compounds retested in dose-response had high values; settings: 30 µM
Sequence of Chromo domain-containing protein 1 (Saccharomyces cerevisiae (strain ATCC 204508 / S288c) (Baker's yeast)) (P32657 whole entry, the tested form may be a part): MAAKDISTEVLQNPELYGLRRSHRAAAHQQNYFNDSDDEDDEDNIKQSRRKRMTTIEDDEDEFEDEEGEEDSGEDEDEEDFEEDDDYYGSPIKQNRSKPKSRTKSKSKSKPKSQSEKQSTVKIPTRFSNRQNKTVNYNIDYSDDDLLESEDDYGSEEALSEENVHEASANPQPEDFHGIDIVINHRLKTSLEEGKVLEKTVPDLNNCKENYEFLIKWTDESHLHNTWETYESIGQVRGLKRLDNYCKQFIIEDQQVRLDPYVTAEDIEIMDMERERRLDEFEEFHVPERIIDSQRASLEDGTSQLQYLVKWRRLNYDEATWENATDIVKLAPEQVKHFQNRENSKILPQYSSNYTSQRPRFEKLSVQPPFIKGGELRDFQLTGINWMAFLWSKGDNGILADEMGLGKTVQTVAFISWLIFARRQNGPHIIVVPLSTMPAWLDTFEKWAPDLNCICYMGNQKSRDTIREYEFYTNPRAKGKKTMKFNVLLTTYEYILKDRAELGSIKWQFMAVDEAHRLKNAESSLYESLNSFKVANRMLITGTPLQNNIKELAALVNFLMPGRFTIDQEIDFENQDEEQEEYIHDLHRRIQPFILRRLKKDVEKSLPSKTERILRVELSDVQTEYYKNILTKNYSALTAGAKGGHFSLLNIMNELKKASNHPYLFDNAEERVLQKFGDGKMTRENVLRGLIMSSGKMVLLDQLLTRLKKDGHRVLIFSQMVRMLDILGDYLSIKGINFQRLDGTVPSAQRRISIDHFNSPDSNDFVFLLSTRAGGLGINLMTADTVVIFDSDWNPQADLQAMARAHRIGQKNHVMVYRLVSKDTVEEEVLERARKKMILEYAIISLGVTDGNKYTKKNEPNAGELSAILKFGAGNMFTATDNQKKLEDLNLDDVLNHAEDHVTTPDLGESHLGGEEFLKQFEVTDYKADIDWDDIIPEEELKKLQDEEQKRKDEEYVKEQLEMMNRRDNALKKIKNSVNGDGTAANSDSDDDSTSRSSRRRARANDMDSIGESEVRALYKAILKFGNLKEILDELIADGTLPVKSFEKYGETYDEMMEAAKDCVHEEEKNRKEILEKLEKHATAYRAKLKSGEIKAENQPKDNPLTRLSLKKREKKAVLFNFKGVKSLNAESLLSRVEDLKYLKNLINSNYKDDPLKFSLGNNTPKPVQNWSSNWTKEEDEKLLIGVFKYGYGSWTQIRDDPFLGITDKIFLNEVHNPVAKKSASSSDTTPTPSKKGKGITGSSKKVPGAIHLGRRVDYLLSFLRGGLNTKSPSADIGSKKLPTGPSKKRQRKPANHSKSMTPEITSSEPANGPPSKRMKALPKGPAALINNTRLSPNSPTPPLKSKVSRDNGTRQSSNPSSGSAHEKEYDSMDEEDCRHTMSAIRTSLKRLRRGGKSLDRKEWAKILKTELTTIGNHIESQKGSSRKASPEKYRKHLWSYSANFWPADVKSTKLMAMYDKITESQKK

Sequence of Sialic acid-binding Ig-like lectin 9 (Homo sapiens) (Q9Y336 whole entry): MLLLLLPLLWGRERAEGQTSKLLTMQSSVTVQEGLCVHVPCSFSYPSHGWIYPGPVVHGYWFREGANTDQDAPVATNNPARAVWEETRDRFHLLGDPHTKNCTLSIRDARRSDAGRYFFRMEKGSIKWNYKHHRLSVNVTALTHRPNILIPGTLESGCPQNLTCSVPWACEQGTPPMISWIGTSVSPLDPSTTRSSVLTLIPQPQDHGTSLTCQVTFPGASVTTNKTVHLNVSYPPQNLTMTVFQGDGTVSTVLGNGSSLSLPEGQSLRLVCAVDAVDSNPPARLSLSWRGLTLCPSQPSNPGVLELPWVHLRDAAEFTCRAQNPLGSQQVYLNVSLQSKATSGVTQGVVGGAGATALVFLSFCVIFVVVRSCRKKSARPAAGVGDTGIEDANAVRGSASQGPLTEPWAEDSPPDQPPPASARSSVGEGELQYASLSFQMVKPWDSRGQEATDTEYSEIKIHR
Sequence of Protein translocase subunit SecA (Escherichia coli (strain K12)) (P10408 whole entry): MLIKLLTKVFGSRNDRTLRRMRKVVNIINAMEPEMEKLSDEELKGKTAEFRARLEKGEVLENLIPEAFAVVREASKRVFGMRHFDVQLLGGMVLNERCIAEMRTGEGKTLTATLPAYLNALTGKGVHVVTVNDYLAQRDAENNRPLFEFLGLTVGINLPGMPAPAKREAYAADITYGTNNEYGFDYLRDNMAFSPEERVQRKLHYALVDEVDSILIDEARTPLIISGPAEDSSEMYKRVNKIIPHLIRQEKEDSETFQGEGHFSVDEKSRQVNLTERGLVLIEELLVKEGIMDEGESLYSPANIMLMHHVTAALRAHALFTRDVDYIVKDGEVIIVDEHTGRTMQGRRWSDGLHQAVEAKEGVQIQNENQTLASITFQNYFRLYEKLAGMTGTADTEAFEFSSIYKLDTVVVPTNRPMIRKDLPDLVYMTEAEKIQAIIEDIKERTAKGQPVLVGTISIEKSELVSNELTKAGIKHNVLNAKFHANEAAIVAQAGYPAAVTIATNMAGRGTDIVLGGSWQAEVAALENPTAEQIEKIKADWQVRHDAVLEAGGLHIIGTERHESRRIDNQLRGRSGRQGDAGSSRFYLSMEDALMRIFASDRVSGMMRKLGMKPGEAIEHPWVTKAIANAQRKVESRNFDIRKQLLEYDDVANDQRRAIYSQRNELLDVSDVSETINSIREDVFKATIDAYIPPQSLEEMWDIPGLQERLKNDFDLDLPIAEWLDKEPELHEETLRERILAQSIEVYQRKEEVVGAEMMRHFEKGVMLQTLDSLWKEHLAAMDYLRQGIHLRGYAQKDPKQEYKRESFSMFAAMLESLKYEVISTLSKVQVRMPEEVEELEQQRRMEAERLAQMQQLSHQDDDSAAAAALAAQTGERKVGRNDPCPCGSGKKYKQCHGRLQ

Structure (SMILES) | PXC50 ([1]; BOTTOM 1.14070889, HILLSLOPE 1.278083227, MAX_EFFECT 56.52173913, TOP 100.0) | PXC50 ([1]; MAX_EFFECT 23.76395534) | PXC50 ([1]; MAX_EFFECT 26.29558541) | PXC50 ([1]; MAX_EFFECT 33.33333333) | PXC50 ([1]; MAX_EFFECT 45.21452145) | Percent Effect [2] [%] | Percent Effect [3] [%] | Percent Effect [4] [%] | Percent Effect [5] [%] | Percent Effect [6] [%] | Percent Effect [7] [%] | Percent Effect [8] [%] | Percent Effect [9] [%] | Percent Effect [10] [%] | Percent Effect [11] [%] | Percent Effect [12] [%] | PXC50 ([1]; MAX_EFFECT 33.25415677) | PXC50 ([1]; MAX_EFFECT 41.72535211)
Cc1nc2cc(=O)[nH]n2c(C)c1CC(=O)Nc1ccc2ccccc2n1 | 4.1 | < 4 | < 4 | < 4 | < 4 | -3.58 | 5.26 | -24.7 | 6.53 | 0.564 | -6.51 | -1.34 | -15.5 | 16.2 | 12.2 | -1.37 | – | –
Cc1nnc(NCC2(c3ccc(Cl)cc3Cl)CCOCC2)c(C#N)c1C | – | – | – | – | – | -4 | 0 | -11.6 | 42.2 | 12.2 | 1.91 | 8.97 | 10.4 | 5.82 | 2.44 | -12.2 | < 4 | < 4
